Where “and” joins values, the source holds several entries; their conditions need not be identical. Identical values can stand only once. Calls of active or inactive are those of the source.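 Rule for the calls, unless noted: active = inhibition at or above 50% relative to wild type and mutant plate controls; inactive = inhibition below 50%.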

As usually defined, the inhibition is the drop in the measured response relative to a control, in per cent.

Assay [1] in a line: inhibitors of mutant huntingtin aggregation, primary screen, imaging, exon1htt(103Q)mCFP cells, high-content imaging (AID 483;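 active = visual image review flags a hit and inhibition of aggregation exceeds 20%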;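 note: compound exposure lasted 3 days before fixation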;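 for nuclei count: percent of the per-plate median nuclei count of sample wells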). Conditions: exon1htt(103Q)mCFP cell line, aggregate imaging, at 2 µM; inhibition of aggregation: stronger effect = higher value; nuclei count: measured here: cell count, toxicity.
A short description of assay [2]: inhibitors of E-selectin induction by TNFa, primary screen, imaging, HUVEC, immunofluorescence, MLSMR starter and 10KST1 sets (AID 487;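 active = visually confirmed hit in the image check and inhibition above 20%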;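 for inhibition: signal is fraction of cell area covered by stained E-selectin grains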;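 for nuclei count: 100% = median nuclei count of all wells on the same plate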). Conditions: HUVEC TNFalpha-induced E-selectin immunofluorescence imaging, at 2 µM; inhibition: stronger effect = higher value; nuclei count: measured here: cell number, toxicity.
Assay [3] in a line: DUSP6 inhibitors restoring Erk phosphorylation by chemical complementation, primary imaging in DUSP6-transfected HeLa (AID 609;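 active = compounds giving at least 50% inhibition in the cell-based MKP-3 phosphatase rescue imaging test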;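 for inhibition: phospho-Erk level distribution per well compared with pooled transfected vehicle control wells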). Conditions: HeLa MKP-3 transfected, phospho-Erk imaging KS statistic, at 10 µM, cells stimulated with TPA for 15 min.
The target of assay [4] is Dual specificity protein phosphatase 6 (Homo sapiens) (UniProt Q16828). Described as above. To be noted: HeLa MKP-3 transfected, phospho-Erk imaging KS statistic; at 10 µM; stronger effect = higher value; cells stimulated with TPA for 15 min.
Dual specificity protein phosphatase 6 (Homo sapiens), sequence (Q16828 whole entry, looked up): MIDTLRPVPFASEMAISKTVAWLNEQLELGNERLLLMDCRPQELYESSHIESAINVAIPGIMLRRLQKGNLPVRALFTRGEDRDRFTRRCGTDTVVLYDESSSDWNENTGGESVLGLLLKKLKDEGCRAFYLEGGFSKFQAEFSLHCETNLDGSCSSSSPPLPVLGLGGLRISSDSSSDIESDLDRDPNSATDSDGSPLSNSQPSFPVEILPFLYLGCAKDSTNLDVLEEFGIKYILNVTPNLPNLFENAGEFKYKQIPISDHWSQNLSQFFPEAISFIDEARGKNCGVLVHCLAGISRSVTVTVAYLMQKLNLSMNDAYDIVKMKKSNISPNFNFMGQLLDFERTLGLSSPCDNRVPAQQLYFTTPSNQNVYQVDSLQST
In assay [5] the target is Voltage-gated potassium channel subunit beta-2 (Rattus norvegicus) (UniProt P62483). The assay can be described thus: KvBeta enzyme negative modulators, primary screen, biochemical, NADPH fluorescence (AID 622;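 active = fluorescence slope higher than the sample average by over 3 SD, cut at about -0.22 in these data, passing the limit was not always enough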;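 note: slope of raw intensity against log time taken from 70 to 1610 s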). Conditions: recombinant KvBeta, 4-cyanobenzaldehyde reduction, at 10 µM, stronger effect = higher value.
Voltage-gated potassium channel subunit beta-2 (Rattus norvegicus), sequence (P62483 whole entry, looked up): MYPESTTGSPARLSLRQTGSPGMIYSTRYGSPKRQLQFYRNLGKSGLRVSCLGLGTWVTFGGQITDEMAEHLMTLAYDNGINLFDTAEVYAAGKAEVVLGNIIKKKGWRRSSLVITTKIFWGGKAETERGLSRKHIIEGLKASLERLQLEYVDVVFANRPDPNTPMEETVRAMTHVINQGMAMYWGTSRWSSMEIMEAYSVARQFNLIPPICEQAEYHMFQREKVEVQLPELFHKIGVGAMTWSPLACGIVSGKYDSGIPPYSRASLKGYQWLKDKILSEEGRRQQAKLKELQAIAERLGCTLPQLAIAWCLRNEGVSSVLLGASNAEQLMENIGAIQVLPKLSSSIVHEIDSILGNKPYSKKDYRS
The target is the same in assay [6]. Description: KvBeta positive modulators, primary screen, biochemical, NADPH fluorescence (AID 623;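 active = NADPH fluorescence slope more negative than the mean of all samples by about 3 SD, 99.7% confidence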;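 note: fluorescence intensity change per second fitted from 20 to 320 s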). To be noted: Recombinant KvBeta, NADPH fluorescence decrease slope, 10 min; at 10 µM; stronger effect = lower value.
Assay [7] has as its target Alpha-2C adrenergic receptor (Homo sapiens) (UniProt P18825). Description: modulators of alpha2C/GIRK thallium flux, primary screen, cell-based, HEK293 alpha2C/GIRK1/2 (AID 624;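 active = fluorescence slope after compound addition differing from the mean of all screened samples at 99.7% confidence, in either direction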;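 note: slope of fluorescence ratio to pre-addition baseline per second over 15 to 24 s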). To be noted: thallium flux BTC fluorescence, at 10 µM, actives lie on both sides.
Assay [8] is described as follows: inhibitors of larval lipid processing in zebrafish, primary screen, whole organism, PED6 fluorescence, gall bladder and intestine (AID 686;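 active = a full or partial loss of lipid-probe fluorescence in the fish gall bladder, intestine or both, judged by eye; inactive = no fluorescence loss, or compound toxic to the fish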;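 note: larvae 5 to 7 days old with five fish per well; signal comes from phospholipase A2 cleavage of quenched PED6 carried via bile; overnight exposure to compound and PED6 before scoring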). Conditions: Zebrafish larvae PED6 lipid processing, fluorescence scoring; screened at 20 µM (by protocol).
A short description of assay [9]: inhibitors of Chlamydomonas gravitaxis, primary screen, whole organism, Chlamydomonas reinhardtii, WT vs cilia-less mutant, absorbance, 96-well (AID 463189).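 Note: 0% = wild type cc124 cells in DMSO and 100% = ciliumless bld1 mutant cells.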 To be noted: OD600 absorbance, 2 days, at 10 µM, stronger effect = higher value.
Assay [10] is described as follows: inhibitors of Sendai virus-induced IRF3 signaling, primary screen, TLR/RLR signaling modifier project, cell-based, Sendai virus stimulus, luciferase, 10K MLSCN set (AID 602276;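 active = inhibition at or above 50% at 10 µM; inactive = inhibition below 50%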;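 note: firefly luciferase from ISG56 promoter only with Renilla not read in this screen; 0% = Sendai virus plus DMSO and 100% = medium plus DMSO without virus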). To be noted: HEK293 RL24 IRF3 luciferase reporter, at 10 µM, stronger effect = higher value. In general terms: In a reporter assay the amount or activity of a reporter protein is the signal.
Assay [11] is described as follows: inhibitors of poly I:C-induced TLR3 signaling, primary screen, cell-based, poly I:C stimulus, luciferase, 10K MLSCN set (AID 602277;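 active = inhibition of the reporter signal at or above 50%; inactive = inhibition below 50%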). Conditions: HEK293-TLR3 RL24 IRF3 luciferase reporter, at 10 µM, stronger effect = higher value.
Setting [12] is: measured here: cell density z-score.
Where [13] appears, read: measured here: nuclear c-Myc green intensity z-score.
[14] abbreviates: measured here: nuclear pErk red intensity z-score, stronger effect = higher value.

Alpha-2C adrenergic receptor (Homo sapiens), sequence (P18825 whole entry, looked up): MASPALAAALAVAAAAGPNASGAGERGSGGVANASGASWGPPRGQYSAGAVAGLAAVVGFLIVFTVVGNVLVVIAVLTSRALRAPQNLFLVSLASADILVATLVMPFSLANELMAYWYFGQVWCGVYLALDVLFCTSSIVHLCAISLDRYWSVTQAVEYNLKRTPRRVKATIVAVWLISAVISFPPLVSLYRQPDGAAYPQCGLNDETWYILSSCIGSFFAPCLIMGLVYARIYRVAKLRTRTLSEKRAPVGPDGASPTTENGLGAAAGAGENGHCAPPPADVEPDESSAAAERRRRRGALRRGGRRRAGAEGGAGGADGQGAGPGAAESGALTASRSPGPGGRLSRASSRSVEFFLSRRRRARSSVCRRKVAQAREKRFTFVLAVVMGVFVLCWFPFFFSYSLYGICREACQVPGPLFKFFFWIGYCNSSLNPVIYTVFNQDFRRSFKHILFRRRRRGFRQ

Turning to `CC(=O)OCC1=C(C(=O)O)N2C(=O)[C@@H](NC(=O)Cc3cccs3)[C@H]2SC1`, the inhibition of aggregation in assay [1] was -14.4% (inactive). Besides, the nuclei count in assay [1] was found to be 85.4%; in assay [2] it was 116%. Besides, the inhibition in assay [2] was -35% (inactive); in assay [4], 17.3% (inactive); in assay [9], 7.69% (inactive) and 18.3% (inactive); in assay [10], 10.9% (inactive); in [11] it was 35.2% (inactive). Besides, the z-score in assay [3] (setting [12]) is -0.65; in assay [3] (setting [13]), -0.0505; in assay [3] (setting [14]), -0.555. Besides, the fluorescence slope in [5] was -0.429 (inactive). The NADPH fluorescence slope in assay [6] is -5.9e-05 (inactive). Further, the slope in assay [7] was 0.00483 (inactive). Also, the result in [8] was inactive.

Take `CC1(C)S[C@@H]2[C@H](NC(=O)Cc3ccccc3)C(=O)N2[C@H]1C(=O)O`: the inhibition of aggregation in assay [1] was 9.3% (inactive). Besides, the figures for the nuclei count in [1] and in assay [2] were 68.8% and 104%, respectively. Moreover, the inhibition in assay [2] is -6% (inactive); in [4] it was 5.79% (inactive); in [9], 4.14% (inactive); in [10], 20.3% (inactive); in assay [11] it was 37.6% (inactive). For the same compound, the z-score in [3] (setting [12]) is 1.44; in assay [3] (setting [13]) it was -1.24; in [3] (setting [14]), -1.04. The fluorescence slope in assay [5] was -0.496 (inactive). In assay [6], the NADPH fluorescence slope was -5.4e-05 (inactive). The slope in [7] was 0.00416 (inactive). Further, the compound was classed as inactive in assay [8].

In the case of `CC(C)C[C@H]1C(=O)N2CCC[C@H]2[C@]2(O)O[C@](NC(=O)[C@@H]3C=C4c5cccc6[nH]c(Br)c(c56)CC4N(C)C3)(C(C)C)C(=O)N12` (some centres undefined), the inhibition of aggregation in [1] was -4% (inactive). Further, the nuclei count in [1] amounted to 96.5%; in assay [2], 122%. The inhibition in assay [2] is -74.8% (inactive); in assay [4], 5.42% (inactive); in [9] it was -11.5% (inactive); in assay [10] it was 7.85% (inactive); in assay [11] it was 5.12% (inactive). Further, the z-score was -0.747 in assay [3] (setting [12]), -0.999 in [3] (setting [13]) and 0.764 in [3] (setting [14]). In addition, the fluorescence slope in assay [5] was -0.523 (inactive). The NADPH fluorescence slope in assay [6] is 8.6e-06 (inactive). Moreover, the slope in assay [7] is 0.00416 (inactive). In addition, the outcome in assay [8] was inactive.

Regarding `CC(C)(C)NC[C@H](O)COc1nsnc1N1CCOCC1`, the inhibition of aggregation in assay [1] is -13.8% (inactive). The results for the nuclei count in assay [1] and in assay [2] were 102% and 119%, respectively. In addition, the inhibition was -120% (inactive) in assay [2]; -10.4% (inactive) in assay [4]; -10.5% (inactive) in assay [9]; 6.87% (inactive) in [10]; 46.4% (inactive) in [11]. In addition, the z-score is -0.0639 in assay [3] (setting [12]), -0.39 in assay [3] (setting [13]) and 1.55 in assay [3] (setting [14]). Also, in assay [5], the fluorescence slope is -0.502 (inactive). Moreover, the NADPH fluorescence slope in assay [6] is -5e-06 (inactive). For the same compound, the slope in assay [7] is 0.00458 (inactive). Also, the result in [8] was inactive.

For `CC(=O)O[C@]1(C(C)=O)CC[C@H]2[C@@H]3C=C(Cl)C4=CC(=O)CC[C@]4(C)[C@H]3CC[C@@]21C`, the inhibition of aggregation in assay [1] is -13.1% (inactive). Further, the nuclei count is 100% in [1] and 126% in assay [2]. In addition, the inhibition in [2] was -108% (inactive); in [4], 5.79% (inactive); in assay [9], 8.01% (inactive); in [10], -5.93% (inactive); in assay [11] it was 38.2% (inactive). Moreover, the z-score in assay [3] (setting [12]) was -0.773; in assay [3] (setting [13]), -0.174; in assay [3] (setting [14]), -0.613. The fluorescence slope in assay [5] is -0.438 (inactive). The NADPH fluorescence slope in assay [6] is -6.7e-05 (inactive). For the same compound, the slope in assay [7] is 0.00452 (inactive).

Regarding `O=c1[nH]c2ccccc2n1CCCN1CCN(C(c2ccccc2)c2ccccc2)CC1`, the inhibition of aggregation in assay [1] is 0% (inactive). The nuclei count in assay [1] came to 107%; in [2], 123%. Also, the inhibition in assay [2] was -139% (inactive); in assay [4], 1.48% (inactive); in [9], 0.779% (inactive) and 19.8% (inactive); in [10], 18.3% (inactive); in assay [11] it was 35.4% (inactive). Besides, the values for the z-score in [3] (setting [12]), in assay [3] (setting [13]) and in assay [3] (setting [14]) were -0.406, -0.951 and 1.42, respectively. Moreover, the fluorescence slope in assay [5] is -0.492 (inactive). Further, the NADPH fluorescence slope in assay [6] is 1.6e-07 (inactive). Further, in [7], the slope is 0.00471 (inactive). Also, the compound was classed as inactive in [8].

`CNCCC(Oc1ccc(C(F)(F)F)cc1)c1ccccc1` (centres undefined): the inhibition of aggregation in [1] was 10.2% (inactive). Moreover, the nuclei count in [1] was 100%; in assay [2] it was 127%. The inhibition in [2] is -36.9% (inactive); in assay [4] it was 12.4% (inactive); in assay [9] it was 1.27% (inactive) and 34.8% (inactive); in assay [10] it was 21% (inactive); in [11], 34.3% (inactive). The values for the z-score in [3] (setting [12]), in assay [3] (setting [13]) and in assay [3] (setting [14]) were -0.242, 0.755 and 0.581, respectively. Besides, the fluorescence slope in assay [5] is -0.447 (inactive). In addition, in assay [6], the NADPH fluorescence slope was -4.5e-05 (inactive). The slope in [7] is 0.00359 (inactive). The compound was called inactive in assay [8].

On to `CN(C)CCCN1c2ccccc2Sc2ccccc21`, for which the inhibition of aggregation in assay [1] is 3.5% (inactive). Besides, the nuclei count in assay [1] was 100%; in assay [2], 110%. The inhibition in [2] was 3.6% (inactive); in assay [4] it was 11.3% (inactive); in assay [9], 8.93% (inactive) and 48% (inactive); in assay [10] it was 6.01% (inactive); in [11] it was 34.6% (inactive). Besides, the values for the z-score in assay [3] (setting [12]), in assay [3] (setting [13]) and in assay [3] (setting [14]) were 0.654, 0.845 and -0.156, respectively. Also, the fluorescence slope in assay [5] was -0.511 (inactive). Further, the NADPH fluorescence slope in [6] was -7e-05 (inactive). Also, the slope in assay [7] was 0.00267 (inactive). Besides, the compound was called inactive in [8].

For the origin of these results see PubChem BioAssay.
